# Screen size: about 31,000 sequences; about 1,400 (4.5%) were called active. The sample as a whole holds a higher share of actives than the screen did. Unmarked numbers belong to inactive results.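 The calls were made as follows: active = median seed-adjusted z-score above 1 or below -1; inactive = the rest.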
# Assay: Novel Modifiers of Survival Motor Neuron (SMN) Protein: Gene Identification via Genome-wide siRNA Screen;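 also: luminescence tracks full-length SMN protein made from the SMN2 reporter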
# Details: HEK293T SMN2-luciferase reporter, siRNA knockdown, 72 h; actives lie on both sides
# Summary of the method: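 HEK293T cells stably carrying an SMN2 promoter/splicing cassette–luciferase reporter were reverse-transfected with 1 pmol siRNA per well (druggable-genome library, 3 siRNAs per gene) and grown 72 h at 37 °C. Luminescence, normalized to negative-control siRNA and log10-transformed, was scored as MAD.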
row,Sequence,median seed-adjusted z-score
1,CAAAUCCUAUAGUAUAACATT against RPS6KC1,0.344
2,CGGUCCAAAUUGAAAGCGATT against STX1B,0.229
3,CAACUUCACUCAGAACCCATT against MARCO,0.137
4,CAGCAAACCUUUGACCAGATT against U2AF2,2.14 (active)
5,GUAUGUUCCACAUAAUGAATT against CYP19A1,-0.321
6,GAACAUGUCUUUAACGGAUTT against TJP2,0.0668
7,CGCUGGACUUCGUCAAGAATT against KCNC4,-0.433
8,CCAUAUUAAUGUCCAUGAUTT against PCDHB7,0.365
9,GAGCGAGUUUUACCUGAUATT against ABCA10,-0.104
10,GAAUUAAAGAUUUGGUUGATT against EFCAB1,-0.719
11,GCAAGGCGGUGUUUAUGGATT against DLX1,0.0356
12,CGAUUAGGACUGACAAUAATT against IFT57,-1.1 (active)
13,GCAUCUCUAUUGUAGCCCUTT against GHRHR,0
14,GGAGAGAGCAGUUUCAACATT against HSPB8,0.207
15,CCAUAGCCCAAAUCAAGGATT against SIK2,0.055
16,GCAAUUCCCAAGAUCCUUATT against LAMB1,1.07 (active)
17,GGAGAACCAUAGAAAACCATT against RIPK3,0.123
18,CAUCAAGCCUCAUCUAAUATT against CHD1,-1.03 (active)
19,GCAAGAAACUCCACCCUUUTT against RGS3,0.065
20,CCCUCCUCGUGGAACCAUATT against NEURL2,1.39 (active)
21,GAGCUGGGAUGAUAAAGAUTT against AGPAT2,0.38
22,GGCGAAGUGUCCGACAGAATT against ZNF747,0.379
23,GAAUGUGCUAUGAAGCUUUTT against SPRR1B,-0.721
24,GUCUGUCGCUACUACAAUATT against SLCO2B1,0.289
25,CAUUAUCGAUACUAUGUAATT against PSMD6,-1.03 (active)
26,CCAGCUCUUCUCUACCACATT against PAQR7,-0.0406
27,AGGCAAACGUGUUCGUGCATT against IGFALS,0.0888
28,CCACGAAGAAUGGAUUGAATT against TRIO,0.42
29,GGUCCUAAGUUUGAAGUCATT against FRMPD2,-0.329
30,GGACAAAGUCCUAAAGAAATT against MGC21874,-0.354
